# Where “and” joins values, the source holds several entries; their conditions need not be identical. Equal entries are not always repeated. Among all 5,500 compounds or so, about 2,000 (36%) were called active. About 18% were inconclusive and are not listed. No stated cut-off is given here; in the data, active means normalized growth mostly below about 0.91 (no sharp cut-off); inconclusive means no clear call, values can overlap the other calls; inactive means mostly above about 0.92. Some of the results follow. More than one record can exist for a structure, and the calls need not agree.
# Assay: chemical genetic growth profiling, strain panel (AID 1159580);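 further: tested at 20 µM; growth read once vehicle control cultures reached saturation at 30 °C; 1 = growth at the plate median or of vehicle wells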
# Settings: growth OD
smiles,measurement,setting,value
CN1CCN(CCCN2c3ccccc3Sc3ccc(C(F)(F)F)cc32)CC1,normalized growth,"S. cerevisiae deletion strains, locus YJR075W, strain HOC1, stronger effect = lower value",0.0765 (active) and 0.787 (active)
same,normalized growth,"S. cerevisiae deletion strains, locus YKL009W, strain mrt4, stronger effect = lower value",0.875 (active)
same,normalized growth,"S. cerevisiae deletion strains, locus YKL068W, stronger effect = lower value",0.984 (inactive)
same,normalized growth,"S. cerevisiae deletion strains, locus YKL085W, strain MDH1 (second series), stronger effect = lower value",0.957 (inactive)
same,normalized growth,"S. cerevisiae deletion strains, locus YKL085W, strain MDH1, stronger effect = lower value",0.957 (inactive)
same,normalized growth,"S. cerevisiae deletion strains, locus YKL160W, strain elf1, stronger effect = lower value",0.0849 (active)
same,normalized growth,"S. cerevisiae deletion strains, locus YKL190W, strain CNB1, stronger effect = lower value",0.0505 (active)
same,normalized growth,"S. cerevisiae deletion strains, locus YKR001C, strain vps1, stronger effect = lower value",0.0668 (active)
same,normalized growth,"S. cerevisiae deletion strains, locus YKR026C, strain gcn3, stronger effect = lower value",0.0825 (active)
same,normalized growth,"S. cerevisiae deletion strains, locus YKR091W, strain srl3, stronger effect = lower value",0.073 (active)
same,normalized growth,"S. cerevisiae deletion strains, locus YLL001W, strain dnm1, stronger effect = lower value",0.0784 (active)
same,normalized growth,"S. cerevisiae deletion strains, locus YLL026W, stronger effect = lower value",0.0619 (active)
same,normalized growth,"S. cerevisiae deletion strains, locus YLL041C, strain sdh2, stronger effect = lower value",0.0714 (active)
same,normalized growth,"S. cerevisiae deletion strains, locus YLR027C, strain aat2, stronger effect = lower value",0.0651 (active)
same,normalized growth,"S. cerevisiae deletion strains, locus YLR039C, strain RIC1, stronger effect = lower value",0.105 (active)
same,normalized growth,"S. cerevisiae deletion strains, locus YLR058C, strain SHM2, stronger effect = lower value",0.0587 (active)
same,normalized growth,"S. cerevisiae deletion strains, locus YLR102C, strain apc9, stronger effect = lower value",0.0738 (active)
same,normalized growth,"S. cerevisiae deletion strains, locus YLR113W, strain HOG1, stronger effect = lower value",0.941 (inactive)
same,normalized growth,"S. cerevisiae deletion strains, locus YLR221C, strain rsa3, stronger effect = lower value",0.0717 (active)
same,normalized growth,"S. cerevisiae deletion strains, locus YLR258W, strain gsy2, stronger effect = lower value",0.0705 (active)
same,normalized growth,"S. cerevisiae deletion strains, locus YLR262C, strain YPT6 (second series), stronger effect = lower value",0.0947 (active)
same,normalized growth,"S. cerevisiae deletion strains, locus YLR262C, strain YPT6, stronger effect = lower value",0.129 (active)
same,normalized growth,"S. cerevisiae deletion strains, locus YLR268W, strain sec22, stronger effect = lower value",0.0809 (active)
same,normalized growth,"S. cerevisiae deletion strains, locus YLR320W, strain mms22, stronger effect = lower value",0.0931 (active)
same,normalized growth,"S. cerevisiae deletion strains, locus YLR330W, strain CHS5, stronger effect = lower value",0.0585 (active)
same,normalized growth,"S. cerevisiae deletion strains, locus YLR342W, strain FKS1 (second series), stronger effect = lower value",0.0849 (active)
same,normalized growth,"S. cerevisiae deletion strains, locus YLR342W, strain FKS1, stronger effect = lower value",0.0733 (active)
same,normalized growth,"S. cerevisiae deletion strains, locus YLR357W, strain rsc2, stronger effect = lower value",0.148 (active)
same,normalized growth,"S. cerevisiae deletion strains, locus YLR370C, strain arc18, stronger effect = lower value",0.0604 (active)
same,normalized growth,"S. cerevisiae deletion strains, locus YLR371W, strain rom2, stronger effect = lower value",0.0675 (active)
same,normalized growth,"S. cerevisiae deletion strains, locus YLR384C, strain iki3, stronger effect = lower value",0.0666 (active)
same,normalized growth,"S. cerevisiae deletion strains, locus YLR418C, strain cdc73, stronger effect = lower value",0.125 (active)
same,normalized growth,"S. cerevisiae deletion strains, locus YML016C, strain PPZ1, stronger effect = lower value",0.0583 (active)
same,normalized growth,"S. cerevisiae deletion strains, locus YML032C, strain rad52, stronger effect = lower value",0.0831 (active)
same,normalized growth,"S. cerevisiae deletion strains, locus YML120C, strain ndi1, stronger effect = lower value",0.0683 (active)
same,normalized growth,"S. cerevisiae deletion strains, locus YML124C, strain tub3, stronger effect = lower value",0.0843 (active)
same,normalized growth,"S. cerevisiae deletion strains, locus YMR058W, strain fet3, stronger effect = lower value",0.0611 (active)
same,normalized growth,"S. cerevisiae deletion strains, locus YMR078C, strain ctf18, stronger effect = lower value",0.239 (active)
same,normalized growth,"S. cerevisiae deletion strains, locus YMR125W, strain sto1, stronger effect = lower value",0.0897 (active)
same,normalized growth,"S. cerevisiae deletion strains, locus YMR129W, stronger effect = lower value",0.061 (active)
same,normalized growth,"S. cerevisiae deletion strains, locus YMR205C, strain PFK2, stronger effect = lower value",0.199 (active)
same,normalized growth,"S. cerevisiae deletion strains, locus YMR223W, strain ubp8, stronger effect = lower value",0.0945 (active)
same,normalized growth,"S. cerevisiae deletion strains, locus YMR231W, strain pep5, stronger effect = lower value",0.0666 (active)
same,normalized growth,"S. cerevisiae deletion strains, locus YMR263W, strain SAP30, stronger effect = lower value",0.122 (active) and 1 (inactive)
same,normalized growth,"S. cerevisiae deletion strains, locus YMR307W, strain GAS1, stronger effect = lower value",0.122 (active) and 0.848 (active)
same,normalized growth,"S. cerevisiae deletion strains, locus YNL067W, strain RPL9B, stronger effect = lower value",0.0685 (active)
same,normalized growth,"S. cerevisiae deletion strains, locus YNL071W, strain lat1, stronger effect = lower value",0.0775 (active)
same,normalized growth,"S. cerevisiae deletion strains, locus YNL128W, strain TEP1, stronger effect = lower value",0.0773 (active)
same,normalized growth,"S. cerevisiae deletion strains, locus YNL153C, strain GIM3, stronger effect = lower value",0.0603 (active) and 0.583 (active)
same,normalized growth,"S. cerevisiae deletion strains, locus YNL175C, strain NOP13, stronger effect = lower value",1.15 [resistant] (active)
same,normalized growth,"S. cerevisiae deletion strains, locus YNL183C, strain NPR1, stronger effect = lower value",0.91 (inactive)
same,normalized growth,"S. cerevisiae deletion strains, locus YNL197C, strain WHI3, stronger effect = lower value",1.08 (inactive)
same,normalized growth,"S. cerevisiae deletion strains, locus YNL209W, strain ssb2, stronger effect = lower value",0.0693 (active)
same,normalized growth,"S. cerevisiae deletion strains, locus YNL224C, strain SQS1, stronger effect = lower value",1.11 [resistant] (active)
same,normalized growth,"S. cerevisiae deletion strains, locus YNL233W, strain BNI4, stronger effect = lower value",0.0609 (active)
same,normalized growth,"S. cerevisiae deletion strains, locus YNL248C, strain rpa49, stronger effect = lower value",0.102 (active)
same,normalized growth,"S. cerevisiae deletion strains, locus YNL250W, strain rad50, stronger effect = lower value",0.968 (inactive)
same,normalized growth,"S. cerevisiae deletion strains, locus YNL271C, strain bni1, stronger effect = lower value",0.982 (inactive)
same,normalized growth,"S. cerevisiae deletion strains, locus YNL298W, strain CLA4, stronger effect = lower value",0.938 (inactive)
same,normalized growth,"S. cerevisiae deletion strains, locus YNL307C, strain MCK1, stronger effect = lower value",0.0726 (active)
same,normalized growth,"S. cerevisiae deletion strains, locus YNL322C, strain KRE1 (second series), stronger effect = lower value",0.978 (inactive)
same,normalized growth,"S. cerevisiae deletion strains, locus YNL322C, strain KRE1, stronger effect = lower value",0.0571 (active)
same,normalized growth,"S. cerevisiae deletion strains, locus YNR049C, strain mso1, stronger effect = lower value",0.0676 (active)
same,normalized growth,"S. cerevisiae deletion strains, locus YNR052C, strain pop2, stronger effect = lower value",0.0713 (active)
same,normalized growth,"S. cerevisiae deletion strains, locus YOL006C, strain TOP1, stronger effect = lower value",0.119 (active)
same,normalized growth,"S. cerevisiae deletion strains, locus YOL012C, strain htz1",0.176 (active)
same,normalized growth,"S. cerevisiae deletion strains, locus YOL147C, strain pex11, stronger effect = lower value",0.0736 (active)
same,normalized growth,"S. cerevisiae deletion strains, locus YOR001W, strain rrp6, stronger effect = lower value",0.0923 (active)
same,normalized growth,"S. cerevisiae deletion strains, locus YOR061W, strain CKA2, stronger effect = lower value",0.0554 (active)
same,normalized growth,"S. cerevisiae deletion strains, locus YOR069W, strain VPS5, stronger effect = lower value",0.112 (active)
same,normalized growth,"S. cerevisiae deletion strains, locus YOR070C, strain gyp1, stronger effect = lower value",0.0657 (active)
same,normalized growth,"S. cerevisiae deletion strains, locus YOR080W, strain dia2, stronger effect = lower value",0.0771 (active)
same,normalized growth,"S. cerevisiae deletion strains, locus YOR083W, strain WHI5 (second series), stronger effect = lower value",0.748 (active)
same,normalized growth,"S. cerevisiae deletion strains, locus YOR083W, strain WHI5, stronger effect = lower value",0.0778 (active)
same,normalized growth,"S. cerevisiae deletion strains, locus YOR106W, strain vam3, stronger effect = lower value",0.0723 (active)
same,normalized growth,"S. cerevisiae deletion strains, locus YOR136W, strain idh2, stronger effect = lower value",0.0795 (active)
same,normalized growth,"S. cerevisiae deletion strains, locus YOR144C, strain elg1, stronger effect = lower value",0.0731 (active)
same,normalized growth,"S. cerevisiae deletion strains, locus YOR184W, strain ser1, stronger effect = lower value",0.0849 (active)
same,normalized growth,"S. cerevisiae deletion strains, locus YOR231W, strain MKK1, stronger effect = lower value",0.939 (inactive)
same,normalized growth,"S. cerevisiae deletion strains, locus YOR265W, strain rbl2, stronger effect = lower value",0.0652 (active)
same,normalized growth,"S. cerevisiae deletion strains, locus YOR270C, strain vph1, stronger effect = lower value",0.136 (active)
same,normalized growth,"S. cerevisiae deletion strains, locus YOR290C, strain snf2, stronger effect = lower value",0.0834 (active)
same,normalized growth,"S. cerevisiae deletion strains, locus YOR316C, strain cot1, stronger effect = lower value",0.0693 (active)
same,normalized growth,"S. cerevisiae deletion strains, locus YPL051W, strain arl3, stronger effect = lower value",0.12 (active)
same,normalized growth,"S. cerevisiae deletion strains, locus YPL055C, strain LGE1, stronger effect = lower value",0.072 (active) and 0.65 (active)
same,normalized growth,"S. cerevisiae deletion strains, locus YPL078C, strain atp4, stronger effect = lower value",0.161 (active)
same,normalized growth,"S. cerevisiae deletion strains, locus YPL106C, strain sse1, stronger effect = lower value",0.104 (active)
same,normalized growth,"S. cerevisiae deletion strains, locus YPL240C, strain hsp82, stronger effect = lower value",0.0671 (active)
same,normalized growth,"S. cerevisiae deletion strains, locus YPL241C, strain CIN2, stronger effect = lower value",0.0575 (active)
same,normalized growth,"S. cerevisiae deletion strains, locus YPL256C, strain CLN2, stronger effect = lower value",0.914 (inactive)
same,normalized growth,"S. cerevisiae deletion strains, locus YPR119W, strain clb2, stronger effect = lower value",0.079 (active)
same,normalized growth,"S. cerevisiae deletion strains, locus YPR141C, strain kar3, stronger effect = lower value",0.98 (inactive)
same,normalized growth,"S. cerevisiae deletion strains, locus YPR163C, strain tif3, stronger effect = lower value",0.0727 (active)
same,normalized growth,"S. cerevisiae deletion strains, locus YPR167C, strain met16, stronger effect = lower value",0.0761 (active)
same,normalized growth,"S. cerevisiae deletion strains, strain wtn01, stronger effect = lower value",0.073 (active)
same,normalized growth,"S. cerevisiae strains, strain wild type, stronger effect = lower value",0.0552 (active)

# — PubChem BioAssay AID1159580 (chemical genetic matrix, 2015)
